The values that follow come from PubChem BioAssay (NCI).

This is part of a sample that, as a whole, favours compounds with a hit. Of some 83,000 tested, about 20% had one in any assay.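 Treatment: one concentration, 48 hours, 96-well format. Scoring: percent growth, with anything below 10 considered active.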 Values without a mark were called inactive. The source made the active and inactive calls.

One assay concerns ACHN renal. Briefly: NCI-60 one-dose screen, 48 h (100 = growth as untreated, 0 = no growth, -100 = all killed). As to conditions: 10 µM unless noted.
For the compound `CC(C)CNc1nc(N=[N+]=[N-])nc(NCC(C)C)n1`, the growth was 53.6% [100 µM]. On the same count and under the same terms, the figure for `CCCCCCCSc1ncnc2[nH]ncc12` is 88.7%; for `COC(=O)[C@H](Cc1cn(C)cn1)NC(=O)[C@H](Cc1ccccc1)NC(=O)Nc1cc(C(F)(F)F)cc(C(F)(F)F)c1` it is -96.3% [100 µM] (active); for `CC[N+](CCCCCCCCCC[N+](CC)(c1ccccn1)c1ccccn1)(c1ccccn1)c1ccccn1` it is 20.9%. The same measure, in the same setting: the same measure for `CCCCCCC(CC#N)(CCC)CCCC` (configuration not stated): 99%. Still for that read-out and setting: the figure for `O=C1NC(=O)/C(=C\c2ccco2)S1` is 100%; for `Cc1sc2nc3c4ccccc4c(NCCCN(C)C)nn3c(=O)c2c1C` it is 53.5%; for `COc1ccc([N+](=O)[O-])c(S(=O)(=O)c2ccc(Cl)cc2)n1` it is 26.9%. For `COc1ccc(NC(=O)c2ccccc2-c2ccccc2)c(C(N)=O)c1`, the growth was 40.4%.

In the case of `CCCCCc1c(C)[nH]c(/C=C2\N=C(c3ccc[nH]3)C=C2Oc2ccccc2)c1C`, the growth is -61% [100 µM] (active). On the same count and under the same terms, the same measure for `COc1ccc(NC(=O)[C@@H]2C[C@H]2c2ccccc2)c(C(N)=O)c1`: 102%; for `COc1cc(-c2n[nH]nc2-c2ccccn2)cc(OC)c1OC`: 94.8%. Same read-out and setting: the figure for `COC(=O)[C@H](Cc1cnc[nH]1)NC(=O)[C@@H](NC(=O)Nc1cc(C(F)(F)F)cc(C(F)(F)F)c1)C(C)C` is -58.3% [100 µM] (active).

For `O=C1C(=O)/C(=C/c2ccccc2)CCCCCC/C1=C/c1ccccc1`, the growth was 88.5%. On the same count and under the same terms, the same measure for `O=C(Nc1ccc(Cl)cc1)Nc1nc2ccc(OC(F)(F)F)cc2o1`: 89.4%. The same measure, in the same setting: the figure for `COc1ccc(N2CCN(CC(=O)N3CCN(c4nnc(-c5ccccc5)c(-c5ccccc5)n4)CC3)CC2)cc1` is 40.5%. For the compound `CCCCCCCCCCCCCCCCNC(=O)Nc1ccc2ccccc2c1`, the growth is 108%.

Turning to `FCc1ncc(-c2ccc(C(F)(F)F)cc2)c(NC2CCCCCC2)n1`, the growth was 8.81% [100 µM] (active). Same read-out and setting: the same measure for `O=Cc1ncc(-c2ccc(C(F)(F)F)cc2)c(NC2CCCCCC2)n1`: -99.5% [100 µM] (active); for `COC(=O)[C@H](Cc1cn(C)cn1)NC(=O)[C@@H](NC(=O)Nc1cc(C(F)(F)F)cc(C(F)(F)F)c1)C(C)C`: -98.4% [100 µM] (active). Still for that read-out and setting: the same measure for `CSc1nc(-c2ccc(O)cc2O)c2c(=O)[nH]c(Nc3ccc(S(=O)(=O)Nc4nc(C)cc(C)n4)cc3)nc2n1`: 93.3%; for `CC(C)OP(=O)(OC(C)C)c1ncc(-c2ccc(C(F)(F)F)cc2)c(NC2CCCCCC2)n1`: -1.03% [33.3 µM] (active).

In the case of `NS(=O)(=O)c1ccc(-n2nc(-c3ccc(Br)cc3)ccc2=O)cc1`, the growth was 70.8% [100 µM]. Still for that read-out and setting: the same measure for `CC1CC=CCC1C1OCC(C)(C)CO1` (configuration not stated): 106%; for `N[C@H](CS)C(=O)O`: 102%; for `CCCCCc1c(C)[nH]c(/C=C2\N=C(c3ccc[nH]3)C=C2Oc2ccc(Cl)cc2)c1C`: -48% [100 µM] (active). With `[N-]=[N+]=NCc1ncc(-c2ccc(C(F)(F)F)cc2)c(NC2CCCCCC2)n1`, the growth is 73.1% [50 µM]. In the case of `COc1ccc(-c2nnc3c4[nH]cnc4ncn23)c(OC)c1`, the growth is 28.2%.

For `CCOC(=O)c1sc(NC(=O)COc2cccc(/C=C3\Cc4ccc(Cl)cc4C3=O)c2)nc1C`, the growth was 110%.

Regarding `CCCCCCCC[Si](OCC)(OCC)OCC`, the growth was 98.2%. The same measure, in the same setting: the figure for `CCOc1cc(CCNS(=O)(=O)c2ccc(C)cc2)c(C(C)=O)cc1OCC` is 75.5% [100 µM]. The same measure, in the same setting: the figure for `CC(=O)c1ccc(NS(=O)(=O)c2ccc([N+](=O)[O-])cc2)cc1` is 93.8%; for `COC(=O)[C@H](CCCCNC(=O)OCc1ccccc1)NC(=O)[C@@H](NC(=O)Nc1cc(C(F)(F)F)cc(C(F)(F)F)c1)C(C)C` it is -99.4% [100 µM] (active); for `O=C(/C=C/c1c(-c2ccccc2)[nH]c2ccccc12)S(=O)(=O)c1ccccc1` it is 71.8%. Take `CCOC(=O)C(C(=O)OCC)C1CCCCC1`: the growth was 102%. The same measure, in the same setting: the same measure for `CNc1nc(NC2CCCC2)nc(Sc2ccc(OC)cc2)n1`: 21% [100 µM]; for `O=c1sc2ncnc3ncn1c32`: 80.3%; for `Cc1nn2c(/C=C3/C(=O)Nc4cc(Cl)ccc43)c(-c3ccccc3)nc2s1`: -26.5% (active).

As for `Nc1nc2c(nnn2Cc2ccc(Cl)c(Cl)c2)c(=O)[nH]1`, the growth was 92.4%.

The test system of another assay is CAKI-1 renal. The assay is described as above. As to conditions: 10 µM unless noted.
For `CC(C)CNc1nc(N=[N+]=[N-])nc(NCC(C)C)n1`, the growth was 4.03% [100 µM] (active). Same read-out and setting: the same measure for `CC[N+](CCCCCCCCCC[N+](CC)(c1ccccn1)c1ccccn1)(c1ccccn1)c1ccccn1`: 24.2%; for `Cc1sc2nc3c4ccccc4c(NCCCN(C)C)nn3c(=O)c2c1C`: 84.4%.

For `COc1ccc([N+](=O)[O-])c(S(=O)(=O)c2ccc(Cl)cc2)n1`, the growth was 49.6%. On the same count and under the same terms, the same measure for `COc1ccc(NC(=O)c2ccccc2-c2ccccc2)c(C(N)=O)c1`: 41.9%; for `CCCCCc1c(C)[nH]c(/C=C2\N=C(c3ccc[nH]3)C=C2Oc2ccccc2)c1C`: -62.8% [100 µM] (active). On to `COc1ccc(NC(=O)[C@@H]2C[C@H]2c2ccccc2)c(C(N)=O)c1`, for which the growth was 103%. The same measure, in the same setting: the figure for `COc1cc(-c2n[nH]nc2-c2ccccn2)cc(OC)c1OC` is 124%; for `COC(=O)[C@H](Cc1cnc[nH]1)NC(=O)[C@@H](NC(=O)Nc1cc(C(F)(F)F)cc(C(F)(F)F)c1)C(C)C` it is 40.9% [100 µM]; for `O=C1C(=O)/C(=C/c2ccccc2)CCCCCC/C1=C/c1ccccc1` it is 82.1%.

Regarding `O=C(Nc1ccc(Cl)cc1)Nc1nc2ccc(OC(F)(F)F)cc2o1`, the growth was 92.7%. Still for that read-out and setting: the figure for `COc1ccc(N2CCN(CC(=O)N3CCN(c4nnc(-c5ccccc5)c(-c5ccccc5)n4)CC3)CC2)cc1` is 76.5%. The same measure, in the same setting: the figure for `CCCCCCCCCCCCCCCCNC(=O)Nc1ccc2ccccc2c1` is 107%; for `FCc1ncc(-c2ccc(C(F)(F)F)cc2)c(NC2CCCCCC2)n1` it is 0.556% [100 µM] (active); for `COC(=O)[C@H](Cc1cn(C)cn1)NC(=O)[C@@H](NC(=O)Nc1cc(C(F)(F)F)cc(C(F)(F)F)c1)C(C)C` it is -91.3% [100 µM] (active). The same measure, in the same setting: the same measure for `CSc1nc(-c2ccc(O)cc2O)c2c(=O)[nH]c(Nc3ccc(S(=O)(=O)Nc4nc(C)cc(C)n4)cc3)nc2n1`: 1120%; for `CC(C)OP(=O)(OC(C)C)c1ncc(-c2ccc(C(F)(F)F)cc2)c(NC2CCCCCC2)n1`: -29.4% [33.3 µM] (active); for `NS(=O)(=O)c1ccc(-n2nc(-c3ccc(Br)cc3)ccc2=O)cc1`: 75.1% [100 µM]. Take `CC1CC=CCC1C1OCC(C)(C)CO1` (configuration not stated): the growth was 106%.

Take `N[C@H](CS)C(=O)O`: the growth is 70.4%. The same measure, in the same setting: the figure for `CCCCCc1c(C)[nH]c(/C=C2\N=C(c3ccc[nH]3)C=C2Oc2ccc(Cl)cc2)c1C` is -22.7% [100 µM] (active); for `[N-]=[N+]=NCc1ncc(-c2ccc(C(F)(F)F)cc2)c(NC2CCCCCC2)n1` it is 84.3% [50 µM]. Consider `COc1ccc(-c2nnc3c4[nH]cnc4ncn23)c(OC)c1`, for which the growth is 20.9%. On the same count and under the same terms, the same measure for `C1CCC(C(CC2CCCCN2)C2CCCCC2)CC1` (configuration not stated): 5.48% (active); for `CCOC(=O)c1sc(NC(=O)COc2cccc(/C=C3\Cc4ccc(Cl)cc4C3=O)c2)nc1C`: 84.6%. The same measure, in the same setting: the same measure for `CCCCCCCC[Si](OCC)(OCC)OCC`: 54.9%.

`CCOc1cc(CCNS(=O)(=O)c2ccc(C)cc2)c(C(C)=O)cc1OCC`: the growth was 36% [100 µM]. Still for that read-out and setting: the figure for `CC(=O)c1ccc(NS(=O)(=O)c2ccc([N+](=O)[O-])cc2)cc1` is 96.9%; for `COC(=O)[C@H](CCCCNC(=O)OCc1ccccc1)NC(=O)[C@@H](NC(=O)Nc1cc(C(F)(F)F)cc(C(F)(F)F)c1)C(C)C` it is -36.3% [100 µM] (active); for `O=C(/C=C/c1c(-c2ccccc2)[nH]c2ccccc12)S(=O)(=O)c1ccccc1` it is 200%. Same read-out and setting: the same measure for `CNc1nc(NC2CCCC2)nc(Sc2ccc(OC)cc2)n1`: 0.0278% [100 µM] (active); for `O=c1sc2ncnc3ncn1c32`: 43.1%. With `Cc1nn2c(/C=C3/C(=O)Nc4cc(Cl)ccc43)c(-c3ccccc3)nc2s1`, the growth is -50.4% (active).
